From PubChem BioAssay
Shown are actives, neighbours in structure and some others; about 1.8% of the full set was active somewhere.
CCHFV vOTU inh: blocks the CCHF virus ovarian tumor domain protease. CCHFV vOTU protease, Pep-AMC fluorescence. inhibition, % at 11.5 µM. 370,000 tested, 0.55% active; in the data active = inhibition above about 30%; also: 0% = vehicle wells with enzyme and 100% = no enzyme wells
Yp Topo-I inh: Y. pestis Topo-I inhibition via cleavage products; Y. pestis Topo-I cleavage product accumulation, plate reader; activity, % at 10 µM; 360,000 tested, 0.064% active; in the data active = activity above about 50%, passing the limit was not always enough
BH1578 lux ind: induces V. cholerae light production without autoinducers | V. cholerae BH1578 lux reporter, luminescence, 6 h | activation, % at 18.7 µM | 350,000 tested, 0.16% active | AID 588436; in the data active = activation mostly above about 9.7%, no sharp cut-off
MazF activator: increases E. coli MazEF RNase cleavage of RNA. activation, % at 20 µM. 350,000 tested, 0.32% active. AID 504720. FAM/BHQ RNA-DNA oligo cleavage fluorescence, 5 h; in the data active = activation above about 50%
Target sequence (P0AE70 whole entry, looked up): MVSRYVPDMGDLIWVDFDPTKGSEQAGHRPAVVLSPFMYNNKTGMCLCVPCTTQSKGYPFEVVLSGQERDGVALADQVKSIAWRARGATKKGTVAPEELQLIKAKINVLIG
PrPC TRFRET: inhibitors of human cell surface prion protein PrPC; TR-FRET read-out; inhibition, % at 13.8 µM; 370,000 tested, 0.43% active; in the data active = inhibition above about 24%; also: 0% = median of the test wells and 100% = reference compound wells
VHR inh abs: blocks human VHR1 dual specificity phosphatase; 290,000 tested, 0.52% active; P51452; AID 1654; recombinant VHR phosphatase, pNPP absorbance; inhibition, % at 13.3 µM; in the data active = inhibition above about 50%
Target sequence (P51452 whole entry, looked up): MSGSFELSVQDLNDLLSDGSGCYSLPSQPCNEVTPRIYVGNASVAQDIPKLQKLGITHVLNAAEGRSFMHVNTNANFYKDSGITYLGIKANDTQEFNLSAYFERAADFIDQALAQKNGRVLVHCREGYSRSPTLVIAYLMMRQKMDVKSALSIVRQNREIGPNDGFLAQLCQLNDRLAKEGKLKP
Numbers without * were called inactive.

How did CCOC(=O)C1=C(Cc2ccc(OC)cc2)C(=O)c2ccccc2C1=O do in these assays?
Yp Topo-I inh: 1.5; BH1578 lux ind: -0.2; MazF activator: 216.9*; VHR inh abs: 6.2

How did COCCCn1c(=O)/c(=C\c2ccccc2OC(F)F)s/c1=C(/C#N)C(=O)NC(C)C do in these assays?
CCHFV vOTU inh: -0.2; Yp Topo-I inh: -8.4; BH1578 lux ind: inactive; MazF activator: 303.4*; PrPC TRFRET: 8.4; VHR inh abs: -2.5

What do the screens show for `O=[N+]([O-])c1nn(-c2ccccc2)[n+]([O-])c1N1CCN(c2ccccc2F)CC1`?
CCHFV vOTU inh: 14.8; Yp Topo-I inh: -8.6; BH1578 lux ind: 0.1; MazF activator: 143.8*; PrPC TRFRET: -7.6; VHR inh abs: 7.6

Results for CCN(CC)c1ccc(C=NCCNS(=O)(=O)c2ccc(C)cc2)cc1 ?
CCHFV vOTU inh: 16.7; Yp Topo-I inh: 0.6; BH1578 lux ind: inactive; MazF activator: -20.5; PrPC TRFRET: -0.5; VHR inh abs: 57.4*

Results for COc1cc(CN2CCN(c3ncc(Cc4ccccc4)cn3)CC2)cc(OC)c1 ?
CCHFV vOTU inh: 9.9; PrPC TRFRET: -6.1

Results for Cc1ccc(Cl)c2c(N=Nc3ccccc3)c(O)[nH]c12 ?
CCHFV vOTU inh: -2.2; Yp Topo-I inh: 0.2; BH1578 lux ind: -1.5; MazF activator: active; PrPC TRFRET: -1.9; VHR inh abs: 51.5*

How did COC[C@H]1CCCN1c1cccc2c1S(=O)(=O)N1CC[C@H](C1)O2 do in these assays?
CCHFV vOTU inh: 1.2; PrPC TRFRET: 1.0

Results for CC(C)[C@H](NC(=O)OCc1ccccc1)C(=O)N[C@@H](Cc1ccccc1)C1(O)CN(C)C(C(=O)NCc2ccccn2)CO1 (some centres undefined) ?
PrPC TRFRET: -8.8

Results for CCOC(=O)N1CCN(C(=O)c2ccc3nc(-c4ccccc4)c(-c4ccccc4)nc3c2)CC1 ?
CCHFV vOTU inh: 3.8; Yp Topo-I inh: 44.1; BH1578 lux ind: inactive; MazF activator: 2.8; PrPC TRFRET: -5.7; VHR inh abs: 7.1

How did COc1ccc(OC)c(/C=C/c2nc3ccccc3[nH]c2=O)c1 do in these assays?
CCHFV vOTU inh: -3.2; Yp Topo-I inh: 1.9; BH1578 lux ind: 0.8; MazF activator: 240.5*; PrPC TRFRET: -8.1; VHR inh abs: 30.6

What do the screens show for `Cc1ccc(-n2ncc3c2CCCC3NC(=O)CCn2ccnc2C)cc1C` (centres undefined)?
CCHFV vOTU inh: 1.0; Yp Topo-I inh: -0.7; BH1578 lux ind: -0.7; MazF activator: -0.3; PrPC TRFRET: 2.4; VHR inh abs: 13.7

How did Cc1ccc(/C=C/C(=O)N2CCC(Cc3ccccc3)CC2)cc1 do in these assays?
CCHFV vOTU inh: 4.5; Yp Topo-I inh: 50.9*; BH1578 lux ind: inactive; MazF activator: -0.8; PrPC TRFRET: 1.9; VHR inh abs: 1.2

How did CCCCC[C@H](C)N1C[C@H](COCc2ccccc2)Oc2cc(N3CC[C@@H](O)C3)ccc2S1(=O)=O do in these assays?
CCHFV vOTU inh: 15.4; PrPC TRFRET: 7.6

How did CC(C)=CCc1c(O)ccc2c1OC(c1ccc(O)c(O)c1)CC2=O (centres undefined) do in these assays?
CCHFV vOTU inh: 1.6; Yp Topo-I inh: -14.3; BH1578 lux ind: -0.4; MazF activator: 86.5*; PrPC TRFRET: -4.8; VHR inh abs: -6.2

How did Cc1[nH]ccc(=O)c1OCc1c(Cl)cccc1Cl do in these assays?
CCHFV vOTU inh: -10.3; Yp Topo-I inh: -2.2; BH1578 lux ind: -1.6; MazF activator: 3.3; PrPC TRFRET: -2.4; VHR inh abs: 1.8

How did CC(=O)NNC(=O)CCn1c2c(c3ccccc31)CCCC2 do in these assays?
CCHFV vOTU inh: -15.1; Yp Topo-I inh: 2.6; BH1578 lux ind: -0.9; MazF activator: 3.4; PrPC TRFRET: 2.0; VHR inh abs: 8.5

Results for COc1ccc(C(NC(C)=O)c2cc(Cl)c3cccnc3c2O)cc1 (centres undefined) ?
CCHFV vOTU inh: 8.3; Yp Topo-I inh: -8.3; BH1578 lux ind: 0.2; MazF activator: 10.3; PrPC TRFRET: 28.4*; VHR inh abs: 4.1

What do the screens show for `COc1cccc(NC(=O)COc2cccc3c2CCNC3=O)c1`?
CCHFV vOTU inh: -1.1; Yp Topo-I inh: 2.2; BH1578 lux ind: inactive; MazF activator: 7.6; PrPC TRFRET: 0.7

What do the screens show for `Cc1ccc(O)c(Nc2c3ccccc3nc3ccccc23)c1`?
CCHFV vOTU inh: -136.2; Yp Topo-I inh: -24.3; BH1578 lux ind: 4.2; MazF activator: 21.4; PrPC TRFRET: 3.2; VHR inh abs: 52.0*

What do the screens show for `Cc1ccc2c(N)c(C)ccc2c1`?
CCHFV vOTU inh: -38.3; Yp Topo-I inh: 1.1; BH1578 lux ind: inactive; MazF activator: 1.5; PrPC TRFRET: 2.7; VHR inh abs: 42.8

Results for Nn1c(SCc2cccc3ccccc23)nnc1-c1n[nH]c2c1CCC2 ?
CCHFV vOTU inh: -4.7; PrPC TRFRET: 0.2

How did CC(C)C[C@@H](CN1CCC[C@@H]1CN1C(=O)C(=O)NC[C@@H]1Cc1ccccc1)N1C[C@H](Cc2ccc(O)cc2)N(CC2CCCCC2)C(=O)C1=O do in these assays?
CCHFV vOTU inh: 6.5; Yp Topo-I inh: 16.8; BH1578 lux ind: -1.4; MazF activator: 3.1; PrPC TRFRET: 4.8

How did Cc1ccc(-c2cc(C(=O)NN=C/C=C/c3ccco3)[nH]n2)cc1C do in these assays?
CCHFV vOTU inh: 28.2; PrPC TRFRET: 2.0

What do the screens show for `O=C(Nc1ccc(Cl)cc1)Nc1ccccc1C(=O)O`?
CCHFV vOTU inh: -5.3; Yp Topo-I inh: 4.6; BH1578 lux ind: 0.0; MazF activator: 5.6; PrPC TRFRET: -0.1; VHR inh abs: 56.9*

Results for C[C@@H]1CCC[C@@]2(O[C@H](CCO)C[C@H](O)[C@H]2O)O1 ?
CCHFV vOTU inh: -13.0; Yp Topo-I inh: 5.8; BH1578 lux ind: inactive; MazF activator: -2.4; PrPC TRFRET: 1.1

What do the screens show for `O=C(Nc1ccc2nsnc2c1)N1CCCCC1`?
CCHFV vOTU inh: 6.3; Yp Topo-I inh: 5.7; BH1578 lux ind: -0.6; MazF activator: 6.9; PrPC TRFRET: 0.6; VHR inh abs: 28.3

Results for C/C(=N\NC(=O)CN1CCCCC1)c1ccccc1O ?
CCHFV vOTU inh: -9.7; Yp Topo-I inh: 3.5; BH1578 lux ind: -1.2; MazF activator: -2.8; PrPC TRFRET: 8.5; VHR inh abs: 53.0*

What do the screens show for `O=[N+]([O-])c1ccccc1/C=C/C=N/n1c(-c2ccccc2F)n[nH]c1=S`?
CCHFV vOTU inh: 3.4; Yp Topo-I inh: -2.6; BH1578 lux ind: inactive; MazF activator: 5.3; PrPC TRFRET: -9.3; VHR inh abs: 5.0

How did CCCCCCNC(=O)C1CSCCS(=O)(=O)N1Cc1ccc(C)cc1 (centres undefined) do in these assays?
CCHFV vOTU inh: 6.5; PrPC TRFRET: 5.0

Results for O=C1c2cccc(O)c2C(=O)c2c(O)cccc21 ?
VHR inh abs: 4.7

Results for Cc1ccc(-c2nn(C)c(=O)c3ccccc23)cc1CO ?
CCHFV vOTU inh: -0.4; Yp Topo-I inh: 4.6; BH1578 lux ind: 16.7*; MazF activator: -1.2; PrPC TRFRET: -6.7; VHR inh abs: 11.8
